The list is not random: actives were taken first. Their share in the collection is about 18%.
TDP1 cell noCPT – qHTS for Inhibitors of human tyrosyl-DNA phosphodiesterase 1 (TDP1): qHTS in cells in absence of CPT. DT40 Tdp1-/- hTDP1 cells, no CPT, ATP luminescence, 48 h. Potency, µM (series often up to 46.2 µM), for the others: at the highest dose activity change, negative = growth inhibition, most hits filed as inhibitors. 420,000 tested, 15% active. AID 686978, 2013; further: potency means the concentration at half of the fitted maximal effect; on the % scale 0 is the no-effect control and ±100 the full control effect; nearly all actives have a fitted effect of over 55% in size
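Camptothecin absent (DMSO only). Human TDP1-complemented DT40 knockout cells, 400 cells/well, 37 °C for minimum 48 hr; ATP measured via CellTiter-Glo, 30 min dark incubation, luminescence.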
TGFb inhibitor – blocks TGF-b signaling | HepG2 CAGA-GFP TGF-b/SMAD3 reporter, GFP fluorescence, 18 h; TGF-beta stimulated, 500 pg/mL final | Potency, µM (series often up to 46.1 µM), for the others: at the top dose activity, negative = inhibition, most hits filed as inhibitors | 410,000 tested, 1.2% active | AID 588855; further: potency means the concentration at half of the fitted maximal effect; on the % scale 0 is the no-effect control and ±100 the full control effect; nearly all actives have a fitted effect of over 65% in size
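Per well, imaged GFP fluorescence of HEPG2 CAGA-GFP cells gives the signal; cells get compound, then TGF-beta (500 pg/mL final), 18 h at 37 degrees C; %Activity versus -TGF-beta and +DMSO controls.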
HepG2 tox – kills HepG2 cells in TGF-b inhibitor counter-screen; 410,000 tested, 0.76% active; HepG2 CAGA-GFP viability, ATP luminescence, 18 h; AID 588856; Potency, µM (highest dose often 46.1 µM), without a hit: at the top dose activity change, negative = cytotoxicity, usual class: cytotoxic; further: potency means the concentration at half of the fitted maximal effect
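HepG2 CAGA-GFP cells (1000/well, DMEM with 1% FBS) received compound, then TGF-beta at 500 pg/mL final, and were incubated 18 hours at 37 degrees C. Viability was read by CellTiter-Glo luminescence. Media-only wells were set as complete cell-killing and DMSO as no toxicity.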
DT40 TDP1 CPT – DT40-hTDP1 cell growth loss with CPT; 420,000 tested, 12% active; AID 686979; Potency, µM (doses to about 46.2 µM), for the others: at the top dose activity change, negative = growth inhibition, actives largely listed as inhibitors; chicken DT40 Tdp1-/-;hTDP1 cells + 20 nM CPT, ATP luminescence, 48 h; further: potency means the concentration at half of the fitted maximal effect; on the % scale 0 is the no-effect control and ±100 the full control effect; nearly all actives have a fitted effect of over 55% in size
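Chicken DT40 Tdp1-/- cells stably complemented with human TDP1 were seeded at 400 cells/well in medium containing 20 nM camptothecin, exposed to pin-transferred compounds, and grown at 37 °C for at least 48 hr. Viability was read as ATP luminescence.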
IL1B secr inh – inhibitors of inflammasome signaling (IL-1 beta secretion). THP-1 LPS/ATP IL-1B secretion, AlphaLISA, 16 h; active compounds read low. activity change, % at 57.5 µM. 360,000 tested, 4.7% active. AID 743279; in the data active means activity change below about -50%; inconclusive means mostly about -30% to -49%; further: on the % scale 0 is the no-effect control and ±100 the full control effect
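Secreted IL-1B measured by AlphaLISA bead assay after 16 h compound exposure of THP-1 cells; compounds (final up to 57.5 uM) added 1 h before LPS (250 ng/mL) and ATP (1.25 mM) stimulation; lower signal means less secretion.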
TDP1 block – inhibitors of human tyrosyl-DNA phosphodiesterase TDP1; Q9NUW8; recombinant TDP1, AlphaScreen DNA substrate cleavage; Potency, µM (series often up to 130 µM), without a hit: at the top dose activity change, negative = inhibition, most hits filed as inhibitors; 350,000 tested, 0.28% active; AID 485290; further: potency means the concentration at half of the fitted maximal effect; on the % scale 0 is the no-effect control and ±100 the full control effect; nearly all actives have a fitted effect of over 40% in size
Target sequence (Q9NUW8 whole entry, looked up): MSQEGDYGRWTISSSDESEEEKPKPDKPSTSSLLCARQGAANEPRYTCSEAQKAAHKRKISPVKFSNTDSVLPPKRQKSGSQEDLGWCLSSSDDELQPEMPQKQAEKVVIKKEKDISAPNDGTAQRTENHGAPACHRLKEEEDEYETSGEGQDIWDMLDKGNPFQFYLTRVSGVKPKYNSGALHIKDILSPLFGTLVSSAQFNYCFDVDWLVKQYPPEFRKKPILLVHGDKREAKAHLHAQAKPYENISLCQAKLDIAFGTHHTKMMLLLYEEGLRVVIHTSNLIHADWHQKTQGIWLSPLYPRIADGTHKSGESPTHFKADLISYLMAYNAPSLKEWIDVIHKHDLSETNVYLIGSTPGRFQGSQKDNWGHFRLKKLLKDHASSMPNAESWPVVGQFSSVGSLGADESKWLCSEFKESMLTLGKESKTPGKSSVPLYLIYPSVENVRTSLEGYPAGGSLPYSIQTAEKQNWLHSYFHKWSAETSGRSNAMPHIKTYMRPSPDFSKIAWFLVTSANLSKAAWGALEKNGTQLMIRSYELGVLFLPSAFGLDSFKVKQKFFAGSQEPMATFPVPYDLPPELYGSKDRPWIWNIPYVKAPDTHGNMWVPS
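Here, a 5' biotin and 3' phosphotyrosine-FITC DNA oligonucleotide reports Tdp1 activity: intact substrate bridges AlphaScreen beads, while cleavage leaves a 3' phosphate and drops signal. All incubations at room temperature.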
* hit, by the source's call; ? = inconclusive; nt = no result shown. Unless noted, the call rests on the fitted dose curve; in most records, active means well fitted curve in the direction sought with a large enough effect; inconclusive means small, poorly fitted or top-dose-only effect, or another doubt; inactive means no such curve, though single readings can be large; an effect the other way counts as inactive or inconclusive.

SMILES	TDP1 cell noCPT	TGFb inhibitor	HepG2 tox	DT40 TDP1 CPT	IL1B secr inh	TDP1 block
CCCCNC(=O)C1c2ccccc2OCC(=O)N1CCc1ccc(OC)c(OC)c1 (centres undefined)	-28.3%	nt	nt	-14.9%	-3.2	nt
Cc1c(O)ccc(/C(Cc2ccc3ccccc3n2)=N\N)c1O	10.3µM*	?	-20.7%	7.31µM*	0.0	9.9%
COCCN(CCOC)c1nc(C)nc2c1nc(-c1ccccc1)n2CCN1CCCC1	nt	nt	nt	nt	nt	4.5%
COc1ccc(OC)c(C(C)NC(=O)c2ccco2)c1 (centres undefined)	?	14.1%	-20.0%	23.1µM*	7.3	4.0%
CN1CCc2c(sc(NC(=O)CSc3ccccc3)c2-c2nc3ccccc3s2)C1	20.6µM*	252.0%	-46.1%	?	nt	-2.6%
CN(C)c1ccc(/C=N\NC(=O)c2cccc3cc[nH]c23)cc1	6.51µM*	-20.8%	-38.4%	?	-10.1	3.6%
Cc1cccc(NC(=O)CSc2nc3ccccc3nc2N2CCCC2)c1C	?	-12.1%	-13.9%	-14.3%	1.0	nt
Cc1cccc2cc(-c3ccccc3)c(-c3ccccc3)c[n+]12	7.31µM*	?	-12.9%	8.2µM*	-3.3	7.9%
CC(C)Oc1ccc(CN2CCC2(C)C(=O)NCc2cccc3ccccc23)cc1 (centres undefined)	14.6µM*	?	-64.0%	11.6µM*	-19.4	nt
O=C(O)c1cn(C2CC2)c2cc(N3CCN(S(=O)(=O)c4ccc5c(c4)OCCO5)CC3)c(F)cc2c1=O	14.6µM*	-10.4%	-0.4%	14.6µM*	32.3	-8.2%
CC1CCC(NC(=O)c2cc3c(s2)CCCC3)CC1 (centres undefined)	?	4.7%	-2.2%	-44.9%	-27.0	-4.1%
O=C(NCc1ccccn1)C1CC(c2ccc(Cl)c(Cl)c2)=NO1 (centres undefined)	20.6µM*	-19.2%	-7.2%	?	32.9	3.4%
C=CCn1c(SCC(=O)c2[nH]c(C)c(C(=O)OCC)c2C)nc2scc(-c3ccc(OC)c(OC)c3)c2c1=O	13µM*	?	-14.6%	14.6µM*	-7.6	4.4%
COc1ccc(C2N(c3ccc4c(c3)OCCO4)C(=O)C2(F)F)cc1OC (centres undefined)	-1.8%	4.0%	31.2%	-16.6%	-78.7*	0.6%
Cc1ccccc1NC(=O)CCN1C(=O)c2ccccc2Sc2ncccc21	?	-25.3%	-24.7%	-26.9%	nt	5.1%
Cc1cc(-n2cnnn2)cc(C)c1S(=O)(=O)N(C)c1ccccc1	?	8.2%	-0.9%	?	-25.9	4.9%
CC(C)c1cc(C(=O)NNC(=S)NCc2ccco2)c(O)c(C(C)C)c1	?	?	-91.5%	?	-54.2*	-3.0%
O=C(Nc1ccc(-c2noc(-c3ccccc3F)n2)cc1)c1cccs1	?	-8.1%	6.0%	?	-12.9	-1.8%
O=C(Nc1cccc2c(=O)[nH][nH]c(=O)c12)c1ccc([N+](=O)[O-])cc1	-17.4%	40.7%	-36.3%	8.2µM*	79.3	nt
CCCCCCSc1ccc(-c2nc3ccccn3c2NCCCC)cc1	14.6µM*	?	-36.0%	23.1µM*	?	-3.2%
C=CC[C@@H](CC(=O)N[C@H](CO)Cc1ccccc1)C(=O)N[C@H](COC(=O)[C@@H](CC=C)CC(=O)OC(C)(C)C)Cc1ccccc1	?	2.7%	-18.3%	?	-52.0*	1.4%
Cc1ccc(Cc2nc3ccccc3nc2SCC(=O)N2CCN(c3ccc(F)cc3)CC2)cc1	?	-0.6%	0.6%	?	nt	8.1%
O=C(c1cc2ccccc2oc1=O)N(c1ccc(Cl)cc1)C1C=CS(=O)(=O)C1 (centres undefined)	?	9.2%	-2.4%	16.4µM*	0.0	-1.1%
COc1ccccc1Cn1c(CNS(=O)(=O)c2ccc(C(C)C)cc2)nc2cccnc21	23.1µM*	?	-12.8%	?	nt	11.0%
COc1ccccc1N(C)S(=O)(=O)c1ccc(C(=O)Nc2cc(F)ccc2C)cc1	?	-3.4%	2.8%	?	?	-2.1%
SMILES	TDP1 cell noCPT	TGFb inhibitor	HepG2 tox	DT40 TDP1 CPT	IL1B secr inh	TDP1 block
COc1cc2c(cc1OC)CC(=O)NC=C2	-4.4%	-6.5%	26.4%	6.6%	2.0	8.9%
CC(NC(=O)COC(=O)CN1C(=O)C2CCCCC2C1=O)c1ccccc1 (centres undefined)	-14.2%	0.5%	-6.5%	-25.6%	-4.9	-0.3%
O=C(NCC(c1cccs1)N1CCOCC1)c1cccc(S(=O)(=O)Nc2ccc(F)cc2)c1 (centres undefined)	?	0.0%	-5.4%	?	38.2	nt
CC1Cc2cc(S(=O)(=O)NCCc3ccc(Cl)cc3)ccc2N1C(=O)C1CCC1 (centres undefined)	18.4µM*	?	-19.8%	?	nt	5.0%
O=C(c1ccc2c(c1)N(Cc1ccccc1)C(=O)c1ccccc1S2(=O)=O)N1CCOCC1	-17.5%	nt	-10.0%	5.8%	nt	6.9%
Cc1cn(-c2cc(C(=O)Nc3ccc(C)c(NC(=O)C(=O)c4c[nH]c5ccccc45)c3)cc(C(F)(F)F)c2)cn1	7.31µM*	?	-51.5%	8.2µM*	2.5	5.9%
CCSc1nnc(NC(=O)CSc2nc(CC)nc3c2c(=O)n(C)c(=O)n3C)s1	14.6µM*	-0.2%	9.2%	16.4µM*	-6.2	1.0%
Cc1cc(Br)cc(C)c1OCCCCN(C)C	?	-17.7%	-32.3%	29.1µM*	-20.9	1.0%
CC(=O)Nc1ccc(S(=O)(=O)NCCc2cn3nc(C)c(C)nc3n2)cc1	-6.3%	-0.2%	5.1%	-11.6%	-2.2	0.4%
COc1ccc(CNC(=O)c2cc3cccc4c3n2CC(C)S4)cc1OC (centres undefined)	23.1µM*	-23.0%	-39.0%	?	nt	8.5%
CCCOC(=O)c1ccc(Cn2nnc3sc4c(c3c2=O)CCC(C)C4)cc1 (centres undefined)	?	2.2%	-0.3%	?	nt	2.3%
C=CCn1c(CCC(=O)O)ccc1-c1ccccc1	?	-15.2%	-3.6%	-9.1%	-77.2*	5.4%
CCOc1ccccc1NC(=O)c1cc(=O)[nH]c2ccc(S(=O)(=O)N3CCOCC3)cc12	-8.2%	12.0%	-2.6%	-6.9%	-20.1	-3.4%
CCOc1ccc(OCC(=O)Nc2ccc(S(=O)(=O)Nc3cc(C)on3)cc2)cc1	4.4%	-3.5%	-27.7%	2.1%	nt	0.0%
CCOC(=O)c1ccc(NS(=O)(=O)c2ccc3c(c2)OCCO3)cc1	29.1µM*	?	-19.1%	13µM*	nt	-2.1%
Cc1ccc(-n2ncc3c(N4CCCC(C)C4)ncnc32)c(C)c1 (centres undefined)	7.31µM*	-6.6%	-34.3%	8.2µM*	-11.3	nt
O=c1c(-c2ccccc2)nc2cnc(N3CCOCC3)nc2n1C1CC1	5.2%	nt	nt	-8.4%	nt	nt

Screens (PubChem)
